Some test systems named below: SR leukemia; RPMI-8226 leukemia; OVCAR-8 ovarian; OVCAR-5 ovarian; OVCAR-4 ovarian; SK-OV-3 ovarian; IGROV1 ovarian; OVCAR-3 ovarian; HS 578T breast; NCI/ADR-RES ovarian; T-47D breast; BT-549 breast; SW-620 colon; MCF7 breast; HCT-116 colon; HCC-2998 colon; KM12 colon; MDA-MB-435 melanoma.
Holding throughout (assay): NCI-60 one-dose screen, 48 h (100 = growth as untreated, 0 = no growth, -100 = all killed)
Settings in all cases: 10 µM unless noted

This is part of a sample that, as a whole, favours compounds with a hit. Of some 83,000 tested, about 20% had one in any assay.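 Single-dose data. Exposure time 48 hours. Values below 10 considered active.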 Values without a mark were called inactive. Activity calls are given as the source filed them.

`CC(C)N1C(=O)S/C(=C2/SC(=O)N(C(C)C)C2=O)C1=O`: the growth was 103% in the assay on SR leukemia; 93.9% in the assay on RPMI-8226 leukemia; 104% in the assay on OVCAR-8 ovarian; 101% in the assay with OVCAR-5 ovarian; 97.4% with OVCAR-4 ovarian; 127% in the assay with SK-OV-3 ovarian. Further, the growth was 98.9% in the assay on IGROV1 ovarian; 106% in the assay on OVCAR-3 ovarian; 99.7% in the assay on HS 578T breast; 103% in the assay on NCI/ADR-RES ovarian; 104% in the assay with T-47D breast; 93.6% with BT-549 breast. In addition, the growth in the assay with SW-620 colon is 102%; in the assay with MCF7 breast, 97.9%; with HCT-116 colon it was 105%; with HCC-2998 colon, 104%; with KM12 colon, 99.9%.

In the case of `COc1ccc(/C=C/c2nc(Nc3ccc(S(=O)(=O)Nc4cc(C)on4)cc3)c3ccccc3n2)cc1`, the growth was 45.4% in the assay with SR leukemia; 67.9% with RPMI-8226 leukemia; 61.3% in the assay on OVCAR-8 ovarian; 71.1% in the assay with OVCAR-5 ovarian; 73.4% in the assay on OVCAR-4 ovarian; 77.4% with SK-OV-3 ovarian. For the same molecule, the growth in the assay with IGROV1 ovarian is 78%; with OVCAR-3 ovarian, 83.7%; in the assay on HS 578T breast, 80.3%; with NCI/ADR-RES ovarian, 75.7%; in the assay with T-47D breast it was 37.4%; with BT-549 breast it was 85.8%. In addition, the growth in the assay with SW-620 colon is 70%; with MCF7 breast it was 32.1%; with HCT-116 colon it was 68.1%; with HCC-2998 colon, 69.6%; with KM12 colon, 49%.

For `Cn1ccc2c1CC1CN(Cc3ccco3)C(=O)C1C2C(=O)O` (stereo not drawn), the growth in the assay on SR leukemia was 107%; with RPMI-8226 leukemia it was 109%; in the assay on OVCAR-8 ovarian, 106%; in the assay with OVCAR-5 ovarian, 95%; in the assay on OVCAR-4 ovarian, 99.5%; with SK-OV-3 ovarian it was 109%. Further, the growth in the assay with IGROV1 ovarian was 104%; with OVCAR-3 ovarian it was 103%; in the assay on HS 578T breast it was 98.7%; in the assay on NCI/ADR-RES ovarian, 99%; in the assay with T-47D breast, 98.7%; in the assay with MDA-MB-435 melanoma it was 101%. Besides, the growth in the assay on SW-620 colon is 98.7%; in the assay on MCF7 breast, 95.7%; in the assay with HCT-116 colon, 104%; in the assay with HCC-2998 colon, 104%; with KM12 colon it was 101%.

With `NS(=O)(=O)c1ccc(CCN2C(=O)c3cc(Cl)c(Cl)cc3C2=O)cc1`, the growth in the assay on SR leukemia was 96%; in the assay on RPMI-8226 leukemia, 104%; in the assay on OVCAR-8 ovarian it was 106%; with OVCAR-5 ovarian, 108%; with OVCAR-4 ovarian, 104%; with SK-OV-3 ovarian it was 113%. The growth is 107% in the assay with IGROV1 ovarian; 109% with OVCAR-3 ovarian; 108% in the assay with HS 578T breast; 105% in the assay with NCI/ADR-RES ovarian; 98.4% with T-47D breast; 109% with BT-549 breast. Besides, the growth in the assay with SW-620 colon is 110%; with MCF7 breast it was 98.6%; with HCT-116 colon it was 100%; with HCC-2998 colon, 90.2%; with KM12 colon, 100%.

For the molecule `CCCN1[C@@H]2CC[C@H]1/C(=C\c1ccc(OC)c(OC)c1)C(=O)/C2=C/c1ccc(OC)c(OC)c1`, the growth was 26.8% with SR leukemia; 9.06% (active) in the assay on RPMI-8226 leukemia; 35.5% in the assay on OVCAR-8 ovarian; 78.2% in the assay with OVCAR-5 ovarian; 46% in the assay on OVCAR-4 ovarian; 66.2% with SK-OV-3 ovarian. In addition, the growth with IGROV1 ovarian was 56.8%; in the assay on OVCAR-3 ovarian it was 56.9%; in the assay with HS 578T breast it was 54.2%; with NCI/ADR-RES ovarian it was 42%; in the assay with T-47D breast it was 25.1%; in the assay with MDA-MB-435 melanoma, 39.6%. Besides, the growth in the assay on SW-620 colon was 43%; with MCF7 breast, 30.2%; in the assay with HCT-116 colon, 22.1%; in the assay on HCC-2998 colon it was 86.7%; with KM12 colon it was 54.6%.

In the case of `[O-][n+]1c(Cl)cc(Cl)c2ccccc21`, the growth in the assay with SR leukemia is 89.2%; in the assay on RPMI-8226 leukemia, 95%; in the assay on OVCAR-8 ovarian, 87.4%; in the assay on OVCAR-5 ovarian it was 101%; with OVCAR-4 ovarian, 101%; with SK-OV-3 ovarian, 94.4%. The growth with IGROV1 ovarian is 104%; with OVCAR-3 ovarian it was 93.7%; in the assay on HS 578T breast, 92.2%; in the assay on NCI/ADR-RES ovarian, 101%; in the assay on T-47D breast, 97.7%; in the assay on MDA-MB-435 melanoma it was 101%. The growth in the assay with SW-620 colon is 107%; in the assay with MCF7 breast, 97.4%; with HCT-116 colon, 103%; in the assay on HCC-2998 colon, 104%; in the assay on KM12 colon it was 95.1%.

`O=C(CCN1CCCC1)Nc1ccc2c(NCCCc3ccccc3)c3ccccc3nc2c1`: the growth in the assay with SR leukemia is -22.3% (active); in the assay with RPMI-8226 leukemia, -36.6% (active); in the assay with OVCAR-8 ovarian it was 9.97% (active); with OVCAR-5 ovarian, 32.1%; with OVCAR-4 ovarian, -18.6% (active); with SK-OV-3 ovarian, 13%. Moreover, the growth in the assay on IGROV1 ovarian was 11.7%; in the assay with OVCAR-3 ovarian, -70.7% (active); in the assay with HS 578T breast, 27.4%; in the assay on NCI/ADR-RES ovarian it was 91.2%; in the assay with T-47D breast, 11.6%; in the assay on BT-549 breast, 47.7%. Moreover, the growth with SW-620 colon was -63.3% (active); with MCF7 breast, -44.3% (active); with HCT-116 colon, -63.5% (active); in the assay with HCC-2998 colon, 2.16% (active); in the assay with KM12 colon, -10% (active).

Take `COc1ccc(CNCCN2C(=O)c3ccc4c5c(ccc(c35)C2=O)C(=O)N(CCNCc2ccc(OC)c(OC)c2OC)C4=O)c(OC)c1OC`: the growth in the assay on SR leukemia was -23.2% (active); in the assay on RPMI-8226 leukemia, -25% (active); in the assay with OVCAR-8 ovarian, -9.78% (active); with OVCAR-5 ovarian, -60.1% (active); in the assay on OVCAR-4 ovarian it was -94.1% (active); with SK-OV-3 ovarian, 58%. Also, the growth with IGROV1 ovarian was -29.9% (active); in the assay with OVCAR-3 ovarian, -42.8% (active); in the assay with HS 578T breast, -34.6% (active); with NCI/ADR-RES ovarian, -3.82% (active); in the assay on T-47D breast it was -18.4% (active); with MDA-MB-435 melanoma it was -48.2% (active). Further, the growth is -37% (active) in the assay with SW-620 colon; -67.1% (active) in the assay with MCF7 breast; 1.82% (active) in the assay on HCT-116 colon; -79.5% (active) with HCC-2998 colon; -41.4% (active) in the assay with KM12 colon.

In the case of `NC(=NCCCOc1ccc(F)cc1)Nc1ccc(Cl)cc1`, the growth in the assay on SR leukemia is 72%; with RPMI-8226 leukemia, 85.3%; in the assay on OVCAR-8 ovarian it was 90.1%; in the assay with OVCAR-5 ovarian, 54.5%; in the assay on OVCAR-4 ovarian, 46%; in the assay on SK-OV-3 ovarian it was 75.6%. Further, the growth was 30.9% in the assay on IGROV1 ovarian; 89.6% in the assay on OVCAR-3 ovarian; 81.9% in the assay on HS 578T breast; 77.3% with NCI/ADR-RES ovarian; 18.6% with T-47D breast; 46.8% with MDA-MB-435 melanoma. Moreover, the growth with SW-620 colon is 56.9%; in the assay with MCF7 breast, 7.28% (active); in the assay on HCT-116 colon it was 16.5%; in the assay with HCC-2998 colon, 40.8%; in the assay with KM12 colon, 76.7%.

For the origin of these results see PubChem BioAssay (NCI).
